# Assays:
# [1] = target: T1, Aspartate--tRNA(Asp/Asn) ligase (Mycobacterium tuberculosis (strain ATCC 25618 / H37Rv)) (UniProt P9WFW3); test: Assay for Asp RNA synthetase-1 from Mycobacterium tuberculosis; assay type: functional; design: scale not given: direction of the effect not stated beside the values; conditions: 30 µM; further: in the data most compounds retested in dose-response had high values
# T1 sequence (whole entry): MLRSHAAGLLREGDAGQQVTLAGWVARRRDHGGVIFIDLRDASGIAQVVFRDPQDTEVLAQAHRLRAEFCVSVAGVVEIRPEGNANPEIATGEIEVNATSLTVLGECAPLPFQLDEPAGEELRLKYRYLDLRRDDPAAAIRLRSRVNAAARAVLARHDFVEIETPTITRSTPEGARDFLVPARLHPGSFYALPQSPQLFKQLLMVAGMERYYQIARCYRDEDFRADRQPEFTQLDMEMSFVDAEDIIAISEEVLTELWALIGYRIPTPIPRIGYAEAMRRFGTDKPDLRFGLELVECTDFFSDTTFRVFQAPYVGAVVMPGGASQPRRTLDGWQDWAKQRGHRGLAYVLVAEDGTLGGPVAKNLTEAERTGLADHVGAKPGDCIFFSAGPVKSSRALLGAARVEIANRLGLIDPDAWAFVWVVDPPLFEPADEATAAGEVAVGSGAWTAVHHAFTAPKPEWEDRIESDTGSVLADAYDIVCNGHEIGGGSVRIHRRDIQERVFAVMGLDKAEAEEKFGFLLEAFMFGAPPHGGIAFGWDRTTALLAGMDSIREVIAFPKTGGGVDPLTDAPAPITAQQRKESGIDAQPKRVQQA
# [2] = target: Shiga toxin 2 (Escherichia coli O157:H7) (UniProt P09385+P09386); test: E. coli 0.157:H7 Shiga Toxin SOP - stx2 screening assay; assay type: functional; design: scale not given: direction of the effect not stated beside the values; conditions: 30 µM
SMILES,Percent Effect [1],Percent Effect [2]
COc1ccc(NC(=O)C(c2cccc(F)c2)N2CCOCC2)cc1 (configuration not stated),5.63%,-8.77%
Cc1nc(CN2CCCC(N(C)Cc3nnsc3Cl)C2)no1 (configuration not stated),-2.25%,18.2%
Cc1noc(C(C)N2CCN(CCC(=O)N3CCCCC3)CC2)n1 (configuration not stated),-2.64%,7.71%
O=S(=O)(Nc1cnn(C2CCOCC2)c1)c1ccc(F)c(F)c1,3.75%,1.76%
CC(C)Nc1ncnc2c1CCN(C(=O)Cc1ccccn1)CC2,3.17%,-44.7%
COCc1nn(C(C)C)c2c1CCN(Cc1ccc(C)s1)C2,-3.6%,-26.4%
COCCCNC(=O)NCc1ccc(C)cc1,-3.8%,-59.7%
CC(C)(C)n1cc(C(=O)N2CCN(Cc3ccccc3F)CC2)cn1,-1.61%,20.1%
CCN(c1ccc(C(=O)N2CCCC2)cc1)S(=O)(=O)CC,5.6%,-13.5%
COCCNC(=O)Nc1ccc(F)c(C(N)=O)c1,3.91%,-19.7%
Cc1ncnc(NCc2cc3n(n2)CCCN(S(C)(=O)=O)C3)c1C,0.518%,12.4%
CN(CCO)C[C@@H]1CN(C(=O)c2c(F)cccc2Cl)C[C@@H]1CO,2.26%,-49%
COCc1cc(NCCc2ccc(F)cc2)n2nccc2n1,4.6%,4.14%
CC(=O)NC1CCCN(C(=O)Nc2cnc3c(cnn3C(C)C)c2)C1 (configuration not stated),-4.11%,18%
CN(C)c1ccccc1C(=O)N1C[C@@H](CN2CCOCC2)[C@@H](CO)C1,-3.28%,10.2%
CC1CCCN(C(=O)c2csc(S(N)(=O)=O)c2)CC1 (configuration not stated),0.324%,-19.1%
CCN(Cc1nc2c(cnn2C)c(=O)[nH]1)c1cccc(Cl)c1,0.461%,19.9%
COCC(=O)N1CC[C@H]2C[C@@H](c3nnc(C4CC4)o3)O[C@@H]2C1,-1.34%,-18.9%
CC(CNc1cncc(-n2cccn2)n1)N(C)c1ccccc1 (configuration not stated),2.34%,7.51%
COc1cccc(N2CCN(CC(O)c3ccc(C)cc3)CC2)c1 (configuration not stated),8.45%,10.4%
CCc1ccc(CN2CCC3(CC2)CC(N2CCN(C)CC2)CO3)cc1 (configuration not stated),2.64%,1.21%
c1cc2n(n1)CC(CNCc1ccc(OCC3CC3)nc1)CN2 (configuration not stated),0.395%,-66.4%
Cc1nccn1-c1cc(CNC(=O)CCNC(=O)C2CCCC2)ccn1,-2.19%,1.23%
Cc1nc(C2CCCN2C(=O)c2cnns2)no1 (configuration not stated),-4.19%,27.5%
O=C1[C@H]2CN(CC3CC3)C[C@H]2CN1Cc1cccc(F)c1,1.33%,-1.04%
O=C(c1cc(F)ccc1F)C1CCN(C(=O)c2ccccn2)CC1,-3.52%,18.1%

SMILES,Percent Effect [1],Percent Effect [2]
COCCNC(=O)C[C@@H]1COC[C@H]2CN(C(=O)c3cnccn3)C[C@@H]12,-8.37%,-20.7%
Cc1ccc(CN2CCc3c(C(=O)N(C)C)nn(C)c3C2)s1,1.82%,3.56%
COc1c(C2CCCN2C(=O)Cc2c(C)noc2C)c(C)nn1C (configuration not stated),-3.25%,6.14%
Cc1nc(O)c2nnn(C[C@H]3CCCN3C(=O)c3cccc(F)c3)c2n1,2.16%,-4.92%
Cc1cc(-c2nn(C)c(Cl)c2CN2CCOCC2CC(=O)O)no1 (configuration not stated),-2.48%,19.9%
NC(=O)CCN1CCC(C(=O)c2cc(F)ccc2F)CC1,0.12%,-0.638%
CN(C)Cc1cc(=O)n2c(n1)CN(C(=O)Cc1ccsc1)CCC2,-1.04%,-17%
CC(C)N(CC(N)=O)Cc1csc(Cc2ccccc2)n1,0.228%,12%
COc1c(CNC2CCN(C(=O)C3CC3)CC2)c(C(C)C)nn1C,1.69%,29.5%
Cc1cnn(CC2CCCN2C(=O)c2cc3ccccc3[nH]2)c1 (configuration not stated),1.27%,14.6%
CCc1nc(CN2CCCN(c3nccs3)CC2)no1,2%,-3.78%
Cn1ncc(NCc2cccc(COC(C)(C)C)c2)c(Cl)c1=O,-4.13%,12%
COc1ccc(S(=O)(=O)N2CCCC3(CCCN3S(C)(=O)=O)C2)cc1 (configuration not stated),-2.13%,0.605%
Cc1noc(C(C)C)c1C(=O)N1CCOCC1CC(=O)c1ccco1 (configuration not stated),2.61%,-4.27%
Cc1csc(N2CCN(C(=O)CCNc3ncccn3)CC2)n1,1.38%,21.6%
COCCN1CCN(C(C)C(=O)Nc2ccnn2C(C)C)CC1 (configuration not stated),0.69%,-2.27%
CC(C)C(=O)N1CCCC(c2cc(C(F)F)n3ncnc3n2)C1 (configuration not stated),1.92%,-11.7%
Cc1ccc(C(CNCc2cnn(C(C)C)c2)N2CCOCC2)s1 (configuration not stated),-4.07%,-11%
CCOc1ccccc1C(=O)N1CCCC1c1ncc2c(n1)CCNC2 (configuration not stated),-3.07%,48.2%
Cc1cnc(CN(C)C2CCN(Cc3ccccc3C#N)C2)o1 (configuration not stated),-4.54%,-34.4%
CSCc1cccc(S(=O)(=O)NCCCN2CCOCC2)c1,13.9%,-32.1%
Cc1cc(C2CCCN2C(=O)c2cc3c(s2)CCC3)on1 (configuration not stated),-0.678%,5.77%
Cc1ccc(N2CCCC(NCC(=O)NC3CCOCC3)C2)nn1 (configuration not stated),5.08%,-27.9%
CC(C)(C)c1ccc(C2(C(=O)NCCS(N)(=O)=O)CC2)cc1,13.3%,-15.1%
Cn1cc(Br)c(=O)c(NS(=O)(=O)c2ccc(F)cc2)c1,-2.87%,-1.63%

# Source: ChEMBL document CHEMBL3988442, “University of Dundee, Small-Polar-MMV Screening Library” (2021)
